Test [1] deals with Inward rectifier potassium channel 2 (Mus musculus) (UniProt P35561). Nature of the test: mouse Kir2.1 channel blockers, retest, confirmation, cell-based, FluxOR thallium flux, duplicate (AID 2032;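 active = Primary-screen hit whose thallium flux fell at least 3 control SD below untreated wells in both duplicates, with normal baseline fluorescence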). The note with it: Kir2.1-expressing cells, FluxOR thallium flux fluorescence, at 10 µM; active compounds read low.
The nature of test [2]: nonspecific thallium flux effects in parental HEK293 cells, confirmation, counter-screen for Kir2.1 inhibitor project, cell-based, FluxOR thallium flux, duplicate, single concentration (AID 2105;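 active = dye signal at least 3 control SD above or below untreated wells in both duplicates, raw fluorescence within 3, either direction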). The settings on record: FluxOR thallium flux fluorescence, at 10 µM; 0% = unstimulated blank wells. Background: A counterscreen serves to expose hits that act by an unwanted route or on another target.

A short description of test [3]: nonspecific thallium flux increase in parental CHO-K1, confirmation, counter-screen for KCNQ2 potentiator project, cell-based, FluxOR thallium flux, duplicate (AID 2282;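 active = signal rise of at least 3 SD above the untreated control mean, in both duplicate wells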;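 note: counter screen of KCNQ2 potentiator hits so any rise reflects channel-independent effects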). The note with it: parental CHO-K1 cells, FluxOR thallium flux fluorescence; at 10 µM; active compounds read high; zero = vehicle mean+3SD, 100% = vehicle-minus-blank window.
The target in test [4] is Potassium voltage-gated channel subfamily KQT member 1 (Homo sapiens) (UniProt P51787). Nature of the test: human KCNQ1 channel potentiation off-target, confirmation, selectivity assay for KCNQ2 potentiator project, cell-based, CHO, FluxOR thallium flux (AID 2283;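 active = fluorescence ratio rise of at least 3 SD of vehicle wells above their mean, in both replicate wells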;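 note: 0% = vehicle mean plus 3 SD and 100% = vehicle minus unstimulated blank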). The settings on record: CHO KCNQ1 stable, FluxOR thallium flux fluorescence; at 10 µM; active compounds read high; beyond 3SD, as % of vehicle-control signal.
Chain of Potassium voltage-gated channel subfamily KQT member 1 (Homo sapiens) (P51787 whole entry, looked up): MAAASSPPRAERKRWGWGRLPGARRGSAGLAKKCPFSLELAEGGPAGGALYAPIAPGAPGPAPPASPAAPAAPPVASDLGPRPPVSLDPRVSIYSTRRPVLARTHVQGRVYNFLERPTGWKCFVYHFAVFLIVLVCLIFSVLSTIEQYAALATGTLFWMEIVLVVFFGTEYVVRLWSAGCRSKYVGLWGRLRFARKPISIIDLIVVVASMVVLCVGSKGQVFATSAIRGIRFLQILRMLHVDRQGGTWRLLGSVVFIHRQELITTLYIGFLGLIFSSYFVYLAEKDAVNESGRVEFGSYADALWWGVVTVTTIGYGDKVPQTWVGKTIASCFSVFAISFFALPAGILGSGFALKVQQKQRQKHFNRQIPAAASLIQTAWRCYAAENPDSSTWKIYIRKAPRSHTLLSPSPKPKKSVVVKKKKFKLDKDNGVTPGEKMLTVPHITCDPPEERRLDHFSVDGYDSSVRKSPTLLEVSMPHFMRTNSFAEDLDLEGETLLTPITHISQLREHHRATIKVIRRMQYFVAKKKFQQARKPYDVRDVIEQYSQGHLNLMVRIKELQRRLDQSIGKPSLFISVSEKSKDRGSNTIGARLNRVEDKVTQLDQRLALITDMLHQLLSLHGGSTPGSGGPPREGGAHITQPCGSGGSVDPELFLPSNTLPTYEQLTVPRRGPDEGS

Test [5] deals with Potassium voltage-gated channel subfamily KQT member 2 (Rattus norvegicus) (UniProt O88943). Nature of the test: rat KCNQ2 channel potentiators, confirmation, cell-based, CHO, FluxOR thallium flux, duplicate (AID 2287;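 active = fluorescence ratio rising 3 SD or more over the vehicle control mean in both replicates, plus primary screen hit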;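 note: peak minus minimum thallium fluorescence divided by baseline after K/Tl stimulus; 0% = vehicle mean plus 3 SD and 100% = vehicle minus unstimulated blank difference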). The settings on record: CHO-KCNQ2 cells, FluxOR thallium flux fluorescence; at 10 µM; active compounds read high.
Chain of Potassium voltage-gated channel subfamily KQT member 2 (Rattus norvegicus) (O88943 whole entry, looked up): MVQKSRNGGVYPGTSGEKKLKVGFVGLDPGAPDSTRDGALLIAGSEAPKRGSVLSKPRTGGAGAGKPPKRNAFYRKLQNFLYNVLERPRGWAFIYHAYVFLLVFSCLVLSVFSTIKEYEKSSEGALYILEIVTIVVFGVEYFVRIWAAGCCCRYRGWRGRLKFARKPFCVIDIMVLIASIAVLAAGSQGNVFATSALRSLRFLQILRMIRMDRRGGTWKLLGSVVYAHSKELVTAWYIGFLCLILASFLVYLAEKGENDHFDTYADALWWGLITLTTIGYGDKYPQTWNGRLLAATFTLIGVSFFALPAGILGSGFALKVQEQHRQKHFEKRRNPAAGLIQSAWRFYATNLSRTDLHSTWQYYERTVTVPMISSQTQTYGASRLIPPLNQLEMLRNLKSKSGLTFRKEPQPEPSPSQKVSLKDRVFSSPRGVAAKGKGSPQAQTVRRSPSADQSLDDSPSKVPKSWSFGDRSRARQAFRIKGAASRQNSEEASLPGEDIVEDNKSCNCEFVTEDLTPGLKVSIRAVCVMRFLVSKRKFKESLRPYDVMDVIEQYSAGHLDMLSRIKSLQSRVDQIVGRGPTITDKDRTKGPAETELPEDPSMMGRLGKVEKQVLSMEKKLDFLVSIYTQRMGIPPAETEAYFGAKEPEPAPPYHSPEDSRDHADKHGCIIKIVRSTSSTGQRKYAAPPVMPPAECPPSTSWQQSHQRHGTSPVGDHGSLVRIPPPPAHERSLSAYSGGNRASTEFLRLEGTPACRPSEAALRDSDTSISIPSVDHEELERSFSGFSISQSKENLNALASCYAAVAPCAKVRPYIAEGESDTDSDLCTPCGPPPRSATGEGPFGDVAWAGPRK
Test [6] addresses Inward rectifier potassium channel 2 (Mus musculus) (UniProt P35561). Nature of the test: PubChem AID 2345.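 Note: 0% = vehicle mean plus 3 SD and 100% = vehicle minus no-stimulus blank window.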 The settings on record: HEK293 Kir2.1, FluxOR thallium flux fluorescence; at 10 µM; active compounds read high.
Test [7] addresses Voltage-gated inwardly rectifying potassium channel KCNH2 (Homo sapiens) (UniProt Q12809). Description: hERG channel inhibition, counter-screen for Kir2.1 inhibitor project, cell-based, thallium flux (AID 2236).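 Note: host cells are CHO cells stably expressing hERG.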 The settings on record: hERG-expressing cells, at 10 µM; active compounds read high. A general note: The hERG channel carries a current that helps repolarise heart muscle cells.

The target in test [8] is Potassium channel subfamily K member 9 (Homo sapiens) (UniProt Q9NPC2). Description: KCNK9 channel inhibition, selectivity assay for Kir2.1 inhibitor project, cell-based (AID 2329). The settings on record: KCNK9-expressing cells, ion flux inhibition, at 10 µM; active compounds read high.
The target of test [9] is Inward rectifier potassium channel 2 (Mus musculus) (UniProt P35561). Nature of the test: mouse Kir2.1 channel blockers, Kir2.1 inhibitor project, cell-based, secondary, automated electrophysiology (AID 463252). The settings on record: Kir2.1 cells, automated patch-clamp current inhibition, at 25 µM; active compounds read high.
Test [10] is described as follows: parental HEK293 membrane potential modulation, confirmation, counter-screen for TRPC6 modulator project, cell-based (AID 488924;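 active = membrane potential signal moves up or down beyond 5 SD from buffer-only wells, on both duplicate plates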). The settings on record: parental HEK293, membrane potential dye fluorescence; at 10 µM.
A short description of test [11]: modulation of acetylcholine-evoked membrane potential, parental HEK293, confirmation, counter-screen for TRPC6 modulator project, cell-based, second counter-screen, membrane potential dye (AID 488926;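 active = membrane potential signal drops by more than 5 SD from the mean control signal, in both duplicate plates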). The note with it: parental HEK293, membrane potential dye fluorescence; at 10 µM; after compound, maximal acetylcholine stimulation.
Test [12] relates to Transient receptor potential cation channel subfamily C member 4 (mouse). Nature of the test: TRPC4 modulation by TRPC6 hit compounds, confirmation, selectivity assay for TRPC6 modulator project, cell-based, HEK293 TRPC4/mu-opioid, membrane potential dye, mouse (AID 488927;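 active = membrane potential signal moved up or down beyond 5 SD of buffer control wells, in both duplicate plates, actives on both sides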;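 note: plate controls were assay buffer wells for no effect and DAMGO maximal-effect wells for full effect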). The note with it: membrane potential fluorescence, at 10 µM.
In test [13] the test system is TRPC4 (transient receptor potential cation channel C4), mouse. Description: TRPC4 inhibition by TRPC6 hit compounds, confirmation, selectivity assay for TRPC6 modulator project, cell-based, second screen, HEK293 TRPC4/mu-opioid, membrane potential dye (AID 488928;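 active = drop in membrane potential signal beyond 5 SD of the control wells in both duplicate plates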;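 note: TRPC4 counter screen for TRPC6 hits run under conditions tuned for TRPC6 not TRPC4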). The settings on record: membrane potential dye fluorescence, at 10 µM, stimulated with maximal-effect DAMGO; active compounds read high.

Test [14] concerns the target Short transient receptor potential channel 6 (Mus musculus) (UniProt Q61143). Description: mouse TRPC6 channel inhibitors, confirmation, HEK293 cells, membrane potential dye, duplicate (AID 488960;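 active = fluorescence ratio falls more than 5 SD below the full-stimulation control mean, in both duplicate runs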;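 note: integrated fluorescence ratio of peak minus minimum over baseline after agonist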). The note with it: ACh-evoked depolarization, at 10 µM; active compounds read high.

This is one part of the list. A number with no mark means an inactive call. The source made the active and inactive calls.

Data on seven compounds can be found in PubChem BioAssay.

What is called inhibition is the drop in the measured response relative to a control, in per cent.

Chain of Voltage-gated inwardly rectifying potassium channel KCNH2 (Homo sapiens) (Q12809 whole entry, looked up): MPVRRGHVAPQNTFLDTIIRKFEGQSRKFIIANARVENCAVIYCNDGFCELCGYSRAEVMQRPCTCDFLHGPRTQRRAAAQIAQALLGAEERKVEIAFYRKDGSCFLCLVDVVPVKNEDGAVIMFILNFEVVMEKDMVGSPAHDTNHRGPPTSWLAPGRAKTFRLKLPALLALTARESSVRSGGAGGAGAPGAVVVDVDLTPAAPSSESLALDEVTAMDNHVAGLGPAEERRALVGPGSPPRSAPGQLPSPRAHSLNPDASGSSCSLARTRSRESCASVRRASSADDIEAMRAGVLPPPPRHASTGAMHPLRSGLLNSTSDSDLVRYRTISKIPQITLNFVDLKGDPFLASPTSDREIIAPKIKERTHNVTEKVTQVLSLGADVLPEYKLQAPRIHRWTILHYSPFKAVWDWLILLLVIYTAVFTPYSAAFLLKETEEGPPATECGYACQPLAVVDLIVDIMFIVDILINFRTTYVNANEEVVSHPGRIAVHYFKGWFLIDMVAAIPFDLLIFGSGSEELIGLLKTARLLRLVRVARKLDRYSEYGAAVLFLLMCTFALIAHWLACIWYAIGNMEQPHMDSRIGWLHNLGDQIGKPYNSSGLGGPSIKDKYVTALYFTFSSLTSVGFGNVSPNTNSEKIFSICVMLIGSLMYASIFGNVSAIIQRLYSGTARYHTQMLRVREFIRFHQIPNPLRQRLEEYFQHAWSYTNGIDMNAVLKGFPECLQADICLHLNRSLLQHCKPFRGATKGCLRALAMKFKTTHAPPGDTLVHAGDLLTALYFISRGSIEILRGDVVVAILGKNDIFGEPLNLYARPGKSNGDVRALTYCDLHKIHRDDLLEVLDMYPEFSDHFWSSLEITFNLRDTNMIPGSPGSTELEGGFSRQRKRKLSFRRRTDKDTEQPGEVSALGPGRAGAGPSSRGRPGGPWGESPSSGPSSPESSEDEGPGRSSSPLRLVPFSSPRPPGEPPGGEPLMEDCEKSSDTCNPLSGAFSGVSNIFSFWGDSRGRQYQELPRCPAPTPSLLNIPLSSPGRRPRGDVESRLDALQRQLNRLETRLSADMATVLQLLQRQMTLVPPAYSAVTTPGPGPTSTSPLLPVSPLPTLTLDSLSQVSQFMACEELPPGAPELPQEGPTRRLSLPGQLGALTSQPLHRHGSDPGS
Chain of Inward rectifier potassium channel 2 (Mus musculus) (P35561 whole entry, looked up): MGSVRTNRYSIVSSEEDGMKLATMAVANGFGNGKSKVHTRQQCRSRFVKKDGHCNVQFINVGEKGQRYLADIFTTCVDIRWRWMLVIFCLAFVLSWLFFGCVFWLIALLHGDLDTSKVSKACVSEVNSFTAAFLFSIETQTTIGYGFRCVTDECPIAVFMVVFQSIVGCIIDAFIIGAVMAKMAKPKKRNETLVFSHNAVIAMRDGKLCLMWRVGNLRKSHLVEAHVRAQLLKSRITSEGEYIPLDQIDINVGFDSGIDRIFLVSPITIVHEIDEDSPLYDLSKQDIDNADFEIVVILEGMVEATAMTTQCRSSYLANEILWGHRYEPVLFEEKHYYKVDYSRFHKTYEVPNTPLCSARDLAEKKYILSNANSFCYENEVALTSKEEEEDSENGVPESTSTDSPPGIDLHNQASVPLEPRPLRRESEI
Chain of Short transient receptor potential channel 6 (Mus musculus) (Q61143 whole entry, looked up): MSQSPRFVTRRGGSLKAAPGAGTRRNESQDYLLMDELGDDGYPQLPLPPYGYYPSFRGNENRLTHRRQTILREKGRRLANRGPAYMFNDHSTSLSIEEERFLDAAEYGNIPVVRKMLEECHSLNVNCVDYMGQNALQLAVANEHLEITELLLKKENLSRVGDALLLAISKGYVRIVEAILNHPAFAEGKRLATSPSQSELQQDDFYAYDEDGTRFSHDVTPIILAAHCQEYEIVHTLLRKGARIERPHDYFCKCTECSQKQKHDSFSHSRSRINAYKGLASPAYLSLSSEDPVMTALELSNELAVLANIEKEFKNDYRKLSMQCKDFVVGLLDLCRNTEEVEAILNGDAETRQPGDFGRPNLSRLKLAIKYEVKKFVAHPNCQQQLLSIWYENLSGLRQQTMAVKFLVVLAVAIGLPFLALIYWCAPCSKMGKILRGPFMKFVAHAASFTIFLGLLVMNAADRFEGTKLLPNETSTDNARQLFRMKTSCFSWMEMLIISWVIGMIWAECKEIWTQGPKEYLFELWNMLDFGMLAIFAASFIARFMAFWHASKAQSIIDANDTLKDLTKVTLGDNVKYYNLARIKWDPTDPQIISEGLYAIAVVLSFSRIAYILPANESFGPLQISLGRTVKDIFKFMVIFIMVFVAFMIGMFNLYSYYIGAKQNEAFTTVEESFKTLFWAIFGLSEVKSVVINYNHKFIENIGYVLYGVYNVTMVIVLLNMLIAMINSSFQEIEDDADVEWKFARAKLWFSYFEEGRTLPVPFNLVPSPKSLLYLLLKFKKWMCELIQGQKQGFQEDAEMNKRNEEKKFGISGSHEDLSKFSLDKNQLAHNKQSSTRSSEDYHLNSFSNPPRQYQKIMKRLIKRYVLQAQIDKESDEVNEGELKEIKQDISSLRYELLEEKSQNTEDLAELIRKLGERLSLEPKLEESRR

Turning to `CC1(c2ccccc2Cl)NC(=O)N(CC(=O)NC(=O)NCc2ccco2)C1=O` (stereo not given), the compound was called inactive in [1] and in test [2]. Also, the activity increase over 3SD of controls in test [3] was 15.2% (active). The activation over 3SD threshold in test [4] is -28.7%. The potentiation, less the hit threshold in test [5] is -11.8%. Besides, the activity over 3SD threshold in test [6] is -15.3%.
`Cc1nnc(SCc2ccc(C(=O)c3ccc(Cl)cc3)o2)n1-c1ccccc1`: in test [1], the Tl flux remaining, % of negative control (active compounds read low) is 66% (active). Besides, the result in test [2], in test [7], in test [8], in test [11] and in test [13] was inactive. The inhibition in [9] was 19% (active); in test [14], 62% (active). In test [10], the membrane potential signal change was 116% (active). Also, the percent change from control (negative = decrease, positive = increase) in test [12] was 23.5% (active).
On to `COc1cccc(CN(C)CC(O)COC(c2ccccc2)c2ccccc2C)c1` (stereo not given), for which the Tl flux remaining, % of negative control (active compounds read low) in [1] was 66% (active). Moreover, in [2], the result was inactive.
For the compound `S=C(Nc1ccc(Br)cc1)NC1CCN(Cc2ccccc2)CC1`, the Tl flux remaining, % of negative control (active compounds read low) in test [1] is 48% (active). Moreover, the result in [2] and in test [8] was inactive. The inhibition is 49% (active) in test [7] and 4.2% (active) in test [9].
Consider `CCOC(=O)NC(C(F)(F)F)(C(F)(F)F)P(=O)(c1ccccc1)c1ccccc1`, for which the compound was called inactive in test [1] and in test [2]. The activity increase over 3SD of controls in [3] was -3.2%. The activation over 3SD threshold in test [4] was -13.6%. Besides, the potentiation, less the hit threshold in test [5] is -18.1%. Further, the activity over 3SD threshold in [6] is -34.2%.
`Cc1cc2cc3c(cc2nc1SCC(=O)Nc1c(C)cccc1C)CCC3`: the outcome in [1] and in test [2] was inactive. Moreover, the activity increase over 3SD of controls in test [3] was 20.3% (active). For the same compound, the activation over 3SD threshold in [4] was 6.2% (active). For the same compound, the potentiation, less the hit threshold in [5] is -22.8%. The activity over 3SD threshold in test [6] was -19.1%.
On to `Clc1cccc(Cl)c1OCCOCCNCc1ccccc1`, for which the Tl flux remaining, % of negative control (active compounds read low) in test [1] is 33% (active). The outcome in test [2], in [7] and in test [8] was inactive. In addition, in test [9], the inhibition was 69.6% (active).
